# Laboratory results as given in PubChem BioAssay AID1663 (Broad Institute, 2009).
# About 660 (0.22%) of roughly 300,000 compounds were called active.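 How the source made its calls: active means mean replicate score, as percent of positive control, at or above 50; inconclusive means mean below 50 but at least one replicate at or above 50; inactive means mean and every replicate below 50.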 This excerpt belongs to a sample that is enriched for actives.
# Assay: blockers of SFLLRN-triggered platelet ATP release – cell-based, MLPCN, human platelets, primary screen (AID 1663)
# Conditions: human platelet-rich plasma, SFLLRN dense granule ATP release, luminescence; hits give high values;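 compounds screened at 7.5 µM in platelet-rich plasma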
row,SMILES,inhibition
1,OC(CNCc1ccc(Cl)c(Cl)c1)c1ccccc1 (stereo not given),52.7% (active)
2,O=C(Nc1ccncc1)Nc1ccc(F)cc1,4.47% (inactive)
3,Cc1cccnc1CCNC(=O)C1CCC(=O)N(Cc2cccc(F)c2)C1 (stereo not given),-10.1% (inactive)
4,COc1ccc(C2=NS(=O)(=O)N(C)C(C(=O)N(C)Cc3ccccc3)=C2)cc1,0.338% (inactive)
5,CCOC(=O)C1C(c2ccc(O)cc2)NC(=O)NC1(O)C(F)(F)F (stereo not given),-5.44% (inactive)
6,COc1ccc(NC(=O)CC2C(=O)OCC3CCCCN32)cc1Cl (stereo not given),7.17% (inactive)
7,CC1CCCCN1S(=O)(=O)c1ccc(S(=O)(=O)N(CC(=O)Nc2ccccc2)Cc2cccs2)cc1 (stereo not given),50.6% (active)
8,Cc1ccc2c(C)c(C(=O)N(C)CCC3CCCCO3)oc2c1C (stereo not given),4.71% (inactive)
9,COc1cc(NC(=S)NNC(=O)CC(C)C)c(OC)cc1Cl,-6.51% (inactive)
10,C/C=C/C(=O)OCC(=O)Nc1ccc(F)cc1Cl,1.87% (inactive)
11,CC(=O)CCS(=O)(=O)c1ccc(C)c(C)c1,3.49% (inactive)
12,CCN1CCN(C(=O)C2CCCN(S(=O)(=O)c3ccc(OC)c(OC)c3)C2)CC1 (stereo not given),5.04% (inactive)
13,N#Cc1c(N)nc2c3c(sc(=N)c2c1N)NC(=O)CC3c1ccccc1Cl (stereo not given),-3.78% (inactive)
14,Cc1csc(Nc2ccc(Cl)cc2)[n+]1-c1ccc(Cl)cc1,-1.67% (inactive)
15,CCN(CC(=O)NCc1cccs1)S(=O)(=O)c1ccc(NC(C)=O)cc1,-21.6% (inactive)
16,Cc1ccc(N=Cc2c(O)n(-c3nccs3)c(=O)c3ccccc23)c(C)c1,-7.35% (inactive)
17,Cc1ccc(S(=O)(=O)N2CCOCC2)cc1C(=O)OC1CCCCC1=O (stereo not given),-6.92% (inactive)
18,Cc1cccc(Cn2c(N3CCN(c4ccccc4)CC3)nc3c2c(=O)n(C)c(=O)n3C)c1,1.96% (inactive)
19,Cc1ccc(NS(=O)(=O)c2ccc(C(=O)NCCCN3CCOCC3)cc2)cc1,-3.44% (inactive)
20,COc1ccc(/C(C)=N/NC(=O)c2ccc3nc[nH]c3c2)cc1,8.86% (inactive)
21,Cc1nn(CC(=O)Nc2ccc3c(c2)OCO3)c(C)c1[N+](=O)[O-],11.1% (inactive)
22,CCc1ccc(-c2nc(SCC(=O)NC3CCCC3)n[nH]2)cc1,-5.4% (inactive)
23,CCCC(=O)Nc1cccc(NC(=S)NC(=O)C(C)Oc2ccc(Cl)cc2Cl)c1 (stereo not given),4.37% (inactive)
24,C/C(=N\NC(=O)c1cc2c(s1)CCC(C)C2)c1cccnc1 (stereo not given),9.94% (inactive)

row,SMILES,inhibition
1,CCOc1ccc(S(=O)(=O)N2CCC(C(=O)NCc3ccccn3)CC2)cc1Cl,-1.17% (inactive)
2,CN=C1S/C(=C\c2c(OC)cc(OC)cc2OC)C(=O)N1C,10.3% (inactive)
3,O=C(Nc1ccn(Cc2ccccc2)n1)c1n[nH]c([N+](=O)[O-])c1Cl,0.241% (inactive)
4,Cc1cnc(NC(=O)c2ccc(Cl)nc2)s1,-2.29% (inactive)
5,Cc1ccc(NC(=O)CSCC(=O)Nc2sccc2C#N)cc1,-1.59% (inactive)
6,COc1ccccc1NC(=O)Nc1nnc(Cc2ccc(F)cc2)s1,1.62% (inactive)
7,COc1ccc(-n2cc(-c3ccccc3)c3c(=S)nc[nH]c32)cc1,5.15% (inactive)
8,COc1cccc(C(=O)Nc2ccc(N3CCN(C(=O)c4ccco4)CC3)cc2)c1,-47.4% (inactive)
9,CCCC(C)C(=O)OCC(=O)Nc1c(Br)cc(C)cc1Br (stereo not given),20.5% (inactive)
10,Cc1c(C(=O)NCCN2CCOCC2)sc2nc(-c3ccc(F)cc3)cn12,10.4% (inactive)
11,COC(=O)[C@@]12CCCN1[C@H](c1ccc(-c3ccc(F)cc3)c(OC)c1)[C@H]1C(=O)N(C)C(=O)[C@H]12,0.984% (inactive)
12,CC(C)(C)c1cc[n+](-c2[nH]c(=O)sc2/C=N/N=C(\[O-])c2ccccc2)cc1,3.87% (inactive)
13,COC(=O)c1c(NC(=O)CN2C(=O)NC(CCc3ccccc3)C2=O)sc2c1CCCCC2 (stereo not given),-0.263% (inactive)
14,CCC(C)(C)NC(=O)CN(C(=O)CCC(=O)Nc1cc(C)ccn1)c1ccc2c(c1)OCCO2,0.138% (inactive)
15,CCCCn1c(N)c(N(CCC(C)C)C(=O)c2ccc(COc3ccccc3)o2)c(=O)[nH]c1=O,-0.548% (inactive)
16,COc1cc(/C=N/Nc2nn3cnnc3c3ccccc23)cc(OC)c1OC,11.5% (inactive)
17,COc1ccc(C(=O)Nc2ccccc2C(=O)N/N=C/c2ccc(O)c(OC)c2)cc1,97.1% (active)
18,COc1ccc(-c2cn3ccc(C)cc3n2)cc1,64.2% (active)
19,Cn1nc(C(F)(F)F)c(C(=O)Nc2cccc(C(F)(F)F)c2)c1SCc1ccc(Cl)cc1,0.563% (inactive)
20,O=C1[C@@H]2C(c3cccnc3)=NO[C@@H]2C(=O)N1c1ccc(Cl)cc1Cl,3.23% (inactive)
21,C/C(=N\Nc1nncc2ccccc12)c1ccc(Cl)c([N+](=O)[O-])c1,-6.62% (inactive)
22,COc1ccccc1C(=O)COC(=O)CNS(=O)(=O)c1ccc(NC(C)=O)cc1,6.24% (inactive)
23,COc1cccc(C(=O)c2cc3ccc(O)cc3oc2=O)c1,69.5% (active)
24,COc1ccc(NC(=O)CC(NC(C)c2ccccc2)C(=O)O)cc1 (stereo not given),-14.9% (inactive)

row,SMILES,inhibition
1,COC(C[C@@H](O)[C@H](C)[C@H](O)COCc1ccccc1)OC,-0.14% (inactive)
2,CCC1CCCCN1C(=S)Nc1ccc(S(=O)(=O)Nc2ncccn2)cc1 (stereo not given),-1.83% (inactive)
3,CCOC(=O)c1cnc2nc(SCc3ccccc3Cl)[nH]n2c1=O,3.83% (inactive)
4,CC(=O)N1CCN(CC(c2ccccc2)c2ccccc2)CC1,7.74% (inactive)
5,CCOC(=O)C1C(c2ccc(OC)c(OC)c2)c2c([nH][nH]c2=O)CC1(C)O (stereo not given),57.3% (active)
6,O=S(=O)(c1ccccc1)N1CCc2ccccc21,2.42% (inactive)
7,Cc1cccc(N2CC(C)Cn3c2nc2c3c(=O)n(CC(=O)OCc3ccccc3)c(=O)n2C)c1 (stereo not given),55.7% (active)
8,COc1cccc(C(=O)NNC(=O)c2cccc(F)c2)c1,-6.44% (inactive)
9,Cc1cccc(N=C2NN=C(c3c[nH]c4ccccc34)CS2)c1,-0.733% (inactive)
10,Cc1ccc(C)c(OCCC(=O)OCC(=O)N2CCN(c3ccccc3)CC2)c1,-18.4% (inactive)
11,CC(C)Oc1ccc(CCc2n[nH]c(=S)n2Cc2ccccc2)cc1,-6.11% (inactive)
12,C=CCn1c(C)cc(C(=O)CN2C(=O)c3ccccc3C2=O)c1C,6.9% (inactive)
13,CC(C)=CCN1CCN(Cc2cc3ccccc3[nH]2)CC1CCO (stereo not given),9.2% (inactive)
14,CCOc1ccc(CCNC(=O)COC(=O)C2CCN(c3ccc(C(F)(F)F)cn3)CC2)cc1OCC,-1.24% (inactive)
15,COc1ccc(S(=O)(=O)NC(C)C(=O)Nc2cccc([N+](=O)[O-])c2)cc1 (stereo not given),3.55% (inactive)
16,CCCCNC(=O)C1(c2ccc(OC)cc2)CCOCC1,4.45% (inactive)
17,COc1ccc(C(=O)Nc2ccccc2C(=O)N/N=C/c2ccccc2OC)cc1,73.7% (active)
18,CCOC(CNC(=O)C(=O)NCC(c1ccco1)N1CCN(c2ccc(OC)cc2)CC1)OCC (stereo not given),-9.05% (inactive)
19,O=C(C[n+]1ccccc1)N/N=C/c1ccc(O)cc1,2.83% (inactive)
20,Cc1ccnc(NC(=O)CNC(=O)c2ccccc2)c1,-2.51% (inactive)
21,Cc1nc(N)c(Br)c(C)c1Br,-11.2% (inactive)
22,O=C(Nc1ccn(Cc2ccccc2)n1)c1cccc(F)c1,7.39% (inactive)
23,CCOc1ccc(S(=O)(=O)Nc2cccc(C(=O)NCC3(N4CCCCC4)CCCCC3)c2)cc1,5.48% (inactive)
24,CCc1cc(CNC(=O)CC2C(=O)NCCN2CC2CCCCC2)on1 (stereo not given),4.79% (inactive)

row,SMILES,inhibition
1,CCN1C(=NCc2ccc(OC)cc2)N[C@@H](CCc2ccccc2)[C@H](C(=O)NCc2ccc(OC)cc2)[C@H]1C,9.74% (inactive)
2,O=C(Oc1ccc(-c2nc(-c3ccccn3)no2)cc1)c1ccccc1,83.2% (active)
3,CCCCc1ccc(S(N)(=O)=O)cc1,5.59% (inactive)
4,O=[N+]([O-])c1ncc(Br)cc1Nc1ccccc1,-1.96% (inactive)
5,Cc1cc(C(F)(F)F)nn1-c1nc(-c2ccco2)cc(C(F)(F)F)n1,0.688% (inactive)
6,COc1cccc(CNC(=O)CCCC(=O)Nc2cccc([N+](=O)[O-])c2)c1,6.93% (inactive)
7,O=C(Nc1ccc(S(=O)(=O)NCC2CCCO2)cc1)c1ccc(F)cc1 (stereo not given),-4.99% (inactive)
8,O=C(Cc1cccs1)Nc1nnc(SCc2ccc(F)cc2)s1,-6.18% (inactive)
9,CCOC(=O)N1CCN(C(=O)c2ccc3c(=O)n(CCc4ccc(OC)c(OC)c4)c(=O)[nH]c3c2)CC1,-6.61% (inactive)
10,CC1CCCCN1S(=O)(=O)c1ccc(C(=O)Nc2nnc(-c3cccs3)o2)cc1 (stereo not given),-0.561% (inactive)
11,O=C(Nc1nnc(C2CC2)s1)c1ccccn1,-0.73% (inactive)
12,COc1ccc(C(=O)OCC(=O)NC(=O)CCSc2ccccc2)cc1,-1.32% (inactive)
13,Cc1c(C#N)c(NC(=O)c2ccccc2)n(Cc2ccccc2)c1C,-12.1% (inactive)
14,Cc1cccc(NC(=O)CCn2c(=O)oc3ccccc32)c1,8.63% (inactive)
15,CC(C)(C)NC(=O)NC(=O)COC(=O)C1c2ccccc2Oc2ccccc21,-3.75% (inactive)
16,CC1CCC2(CC1)NC(=O)N(Cc1nnc(-c3cccs3)o1)C2=O (stereo not given),3.04% (inactive)
17,COc1cc2ccccc2cc1C(=O)Nc1nc(C)c(C(C)=O)s1,-6.84% (inactive)
18,Cc1ccc(-n2ncc3c2CCCC3NC(=O)c2cnccn2)cc1C (stereo not given),-0.139% (inactive)
19,COc1ccccc1-n1c(-c2cc(-c3ccco3)[nH]n2)n[nH]c1=S,3.67% (inactive)
20,COCCN(CCOC)c1nc(N)c2c(N)nc3c(c2c1C#N)CC(=O)N3Cc1ccc(Cl)cc1,-8.74% (inactive)
21,COc1ccc(CCN2C(=O)N(c3ccc(OC)cc3)C(=O)C2CC(=O)Nc2ccc(OC)cc2)cc1 (stereo not given),-2.02% (inactive)
22,CCCCC(=O)Nc1ccccc1N1CCN(c2ccc(F)cc2)CC1,2.05% (inactive)
23,COc1ccc(C(=O)Nc2cccc(NC(=O)c3ccc(OC)cc3OC)n2)c(OC)c1,10.1% (inactive)
